Drawing on PubChem BioAssay (Tox21), this text covers Potency and activation for 7 compounds.

Unmarked numbers belong to inactive results. Active and inactive are the calls of the source. Unless noted, calls come from the whole dose curve; as a rule, active = well fitted curve in the direction sought with a large enough effect in the repeat runs; inconclusive = weak or mixed curves; inactive = no such curve, though single readings can be large; an effect the other way counts as inactive or inconclusive.

Assay [1] in a line: qHTS assay to identify small molecule antagonists of the glucocorticoid receptor (GR) signaling pathway - cell viability counter screen (AID 720693; note: nearly all actives have a fitted effect of over 55% in size; note: potency is the fitted concentration of half-maximal effect). (In qHTS, concentration-response curves come from the screen itself.)
Assay [2] is described as follows: qHTS assay for identifying genotoxic compounds that show differential cytotoxicity against isogenic chicken DT40 cell lines with known DNA damage response pathways - wild type cell line (AID 743012). Note: nearly all actives have a fitted effect of over 60% in size. Note: potency is the fitted concentration of half-maximal effect. In short, it runs like this:
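Viability by ATP luminescence (CellTiter-Glo, 30 min RT) after 40 h compound treatment at 37 C/5% CO2, using 300 parental DNA repair-proficient DT40 cells per well.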

Assay [3] is described as follows: qHTS assay for identifying genotoxic compounds that show differential cytotoxicity against isogenic chicken DT40 cell lines with known DNA damage response pathways - Rev3 mutant cell line (AID 743014). Note: nearly all actives have a fitted effect of over 55% in size. Note: potency is the fitted concentration of half-maximal effect.
Assay [4] in a line: qHTS assay for identifying genotoxic compounds that show differential cytotoxicity against isogenic chicken DT40 cell lines with known DNA damage response pathways - Rad54/Ku70 mutant cell line (AID 743015). Note: nearly all actives have a fitted effect of over 60% in size. Note: potency is the fitted concentration of half-maximal effect.
The nature of assay [5]: qHTS assay to identify small molecule antagonists of the androgen receptor (AR) signaling pathway using the MDA cell line - cell viability counter screen (AID 743041; note: % is set by controls: 0 for no effect and ±100 for the full control effect; nearly all actives have a fitted effect of over 45% in size). In short, it runs like this:
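Viability read by CellTiter-Fluor fluorescence in the same wells as the antagonist screen, added after 15.5 h of a 16 h, 37C exposure. Human breast carcinoma MDA-kb2 AR-luc cells, compounds co-dosed with agonist R1881.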

The test system of assay [6] is thyroid hormone receptor (rat, GH3 cells). As to the kind of experiment: qHTS assay to identify small molecule agonists of the thyroid receptor (TR) signaling pathway (AID 743066; calls by dose curve; note: % is set by controls: 0 for no effect and ±100 for the full control effect).
In assay [7] the target is Estrogen receptor (Homo sapiens) (UniProt P03372). As to the kind of experiment: qHTS assay to identify small molecule antagonists of the estrogen receptor alpha (ER-alpha) signaling pathway (AID 743069; active = well fitted curve in the direction sought with a large enough effect in the signal ratio in the repeat runs, not every such curve was filed as active; inconclusive = weak or mixed curves, or effect the other way; inactive = no such curve, though single readings can be large or run the other way; the % refers to the signal ratio; note: potency is the fitted concentration of half-maximal effect). In short, it runs like this:
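Antagonist mode: compounds in DMSO were co-added with 17beta-estradiol to ER-alpha-bla HEK293 cells (2% charcoal-stripped serum) and left 18 h at 37C. Reporter inhibition was measured as FRET fluorescence after 2 h LiveBLAzer substrate at room temperature.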

The nature of assay [8]: qHTS assay to identify small molecule antagonists of the estrogen receptor alpha (ER-alpha) signaling pathway - cell viability counter screen (AID 743074; calls by dose curve;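 note: HEK293 cells carrying ER-alpha-UAS-bla reporter stimulated with 17beta-estradiol; nearly all actives have a fitted effect of over 45% in size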; note: potency is the fitted concentration of half-maximal effect).
The target of assay [9] is Estrogen receptor (Homo sapiens) (UniProt P03372). As to the kind of experiment: qHTS assay to identify small molecule agonists of the estrogen receptor alpha (ER-alpha) signaling pathway (AID 743075; calls by dose curve;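 note: HEK293 GripTite cells with ER-alpha and UAS-driven beta-lactamase reporter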; note: potency is the fitted concentration of half-maximal effect; for activation: % is set by controls: 0 for no effect and ±100 for the full control effect). The note with it: HEK293 ER-alpha-UAS-bla, beta-lactamase FRET ratio, 18 h; activation: at 70.1 µM (top of the series).
Assay [10] can be described thus: qHTS assay to identify small molecule antagonists of the estrogen receptor alpha (ER-alpha) signaling pathway using the BG1 cell line (AID 743080; calls by dose curve;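 note: BG1 cells stimulated with 17beta-estradiol alongside compound; nearly all actives have a fitted effect of over 25% in size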; note: potency is the fitted concentration of half-maximal effect). In short, it runs like this: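 BG1Luc4E2, endogenous ER-alpha, 4xERE-luc; 5 d charcoal-stripped FBS, phenol red free; 24 h plating; cpd + 17beta-estradiol 21.5 h, 37 C/5% CO2; CellTiter-Fluor viability 30 min, then ONE-Glo luciferase 30 min RT.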

The nature of assay [11]: qHTS assay to identify small molecule antagonists of the estrogen receptor alpha (ER-alpha) signaling pathway using the BG1 cell line - cell viability counter screen (AID 743081).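 Note: compound given together with 17beta-estradiol as the ER stimulus; nearly all actives have a fitted effect of over 45% in size.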 Note: potency is the fitted concentration of half-maximal effect.
Assay [12] is described as follows: qHTS assay to identify small molecule antagonists of the androgen receptor (AR) signaling pathway - cell viability counter screen (AID 743033; note: nearly all actives have a fitted effect of over 45% in size; note: potency is the fitted concentration of half-maximal effect).
For assay [13], the target named is Aromatase (Homo sapiens) (UniProt P11511). As to the kind of experiment: qHTS assay to identify aromatase inhibitors (AID 743083). Note: nearly all actives have a fitted effect of over 55% in size. Note: potency is the fitted concentration of half-maximal effect.
Assay [14] addresses Androgen receptor (Homo sapiens) (UniProt P10275). As to the kind of experiment: qHTS assay to identify small molecule antagonists of the androgen receptor (AR) signaling pathway (AID 743035; active = well fitted inhibition curve with a large enough effect in the signal ratio in the repeat runs, not every such curve was filed as active; inconclusive = weak or mixed curves, or effect the other way; inactive = no such curve, though single readings can be large or run the other way; the % refers to the signal ratio; note: potency is the fitted concentration of half-maximal effect). In short, it runs like this:
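Antagonist mode: AR-bla HEK293 cells co-treated with test compounds and agonist R1881 for 16 h at 37C, 5% CO2. Beta-lactamase activity read as FRET fluorescence after 2 h room-temperature substrate loading.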

Assay [15] shares this target. As to the kind of experiment: qHTS assay to identify small molecule agonists of the androgen receptor (AR) signaling pathway using the MDA cell line (AID 743040; note: % is set by controls: 0 for no effect and ±100 for the full control effect; nearly all actives have a fitted effect of over 20% in size). The essentials:
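Luciferase agonist assay: 16 h compound exposure at 37C without CO2 in MDA-kb2 AR-luc cells, whose MMTV promoter responds to both AR and GR. Luminescence measured after 30 min room-temperature incubation with ONE-Glo.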

Assay [16] shares this target. As to the kind of experiment: qHTS assay to identify small molecule antagonists of the androgen receptor (AR) signaling pathway using the MDA cell line (AID 743042; note: potency is the fitted concentration of half-maximal effect; nearly all actives have a fitted effect of over 55% in size). The essentials:
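Antagonist mode: compounds plus R1881 agonist added to MDA-kb2 AR-luc cells, incubated 16 h at 37C. Luciferase reporter luminescence quantified, with multiplexed CellTiter-Fluor readout for cell viability.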

For assay [17], the target named is Estrogen receptor (Homo sapiens) (UniProt P03372). As to the kind of experiment: qHTS assay to identify small molecule agonists of the estrogen receptor alpha (ER-alpha) signaling pathway using the BG1 cell line (AID 743079). Note: % is set by controls: 0 for no effect and ±100 for the full control effect; nearly all actives have a fitted effect of over 20% in size. The note with it: BG1Luc4E2 cells, ERE-luciferase agonist, 22 h; at 70.3 µM (top of the series).
The nature of assay [18]: qHTS assay to identify small molecule antagonists of the thyroid receptor (TR) signaling pathway - cell viability counter screen (AID 743064). Note: nearly all actives have a fitted effect of over 50% in size. Note: potency is the fitted concentration of half-maximal effect. In short, it runs like this: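 GH3.TRE-Luc rat pituitary cells carrying a TRE-luciferase reporter were treated with compound plus 1 nM T3 (final) for 23.5 h at 37 °C. Viability was then read in the same wells by CellTiter-Fluor fluorescence after a further 30 min.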

Assay [19] in a line: qHTS assay to identify small molecule antagonists of the thyroid receptor (TR) signaling pathway (AID 743065). Note: nearly all actives have a fitted effect of over 55% in size. Note: potency is the fitted concentration of half-maximal effect. In short, it runs like this: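 Antagonism measured as loss of luciferase signal in GH3 cells stably carrying a TRE-luciferase reporter, co-treated with compound and T3 (1 nM final) for 23.5 h at 37 C. Viability was read in the same well by CellTiter-Fluor.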

Aromatase (Homo sapiens), sequence (P11511 whole entry, looked up): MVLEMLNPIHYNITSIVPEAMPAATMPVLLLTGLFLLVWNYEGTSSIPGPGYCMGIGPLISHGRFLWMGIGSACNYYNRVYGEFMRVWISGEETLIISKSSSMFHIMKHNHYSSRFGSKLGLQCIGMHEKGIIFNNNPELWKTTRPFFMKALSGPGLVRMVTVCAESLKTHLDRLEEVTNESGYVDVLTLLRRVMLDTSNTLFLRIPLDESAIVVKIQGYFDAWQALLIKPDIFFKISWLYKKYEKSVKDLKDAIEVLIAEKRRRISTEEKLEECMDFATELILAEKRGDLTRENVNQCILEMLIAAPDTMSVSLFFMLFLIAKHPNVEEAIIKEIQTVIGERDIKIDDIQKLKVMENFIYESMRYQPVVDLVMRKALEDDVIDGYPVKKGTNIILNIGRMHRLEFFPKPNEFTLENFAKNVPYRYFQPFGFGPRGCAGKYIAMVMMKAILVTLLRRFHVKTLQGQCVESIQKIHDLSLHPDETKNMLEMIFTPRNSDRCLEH
Androgen receptor (Homo sapiens), sequence (P10275 whole entry, looked up): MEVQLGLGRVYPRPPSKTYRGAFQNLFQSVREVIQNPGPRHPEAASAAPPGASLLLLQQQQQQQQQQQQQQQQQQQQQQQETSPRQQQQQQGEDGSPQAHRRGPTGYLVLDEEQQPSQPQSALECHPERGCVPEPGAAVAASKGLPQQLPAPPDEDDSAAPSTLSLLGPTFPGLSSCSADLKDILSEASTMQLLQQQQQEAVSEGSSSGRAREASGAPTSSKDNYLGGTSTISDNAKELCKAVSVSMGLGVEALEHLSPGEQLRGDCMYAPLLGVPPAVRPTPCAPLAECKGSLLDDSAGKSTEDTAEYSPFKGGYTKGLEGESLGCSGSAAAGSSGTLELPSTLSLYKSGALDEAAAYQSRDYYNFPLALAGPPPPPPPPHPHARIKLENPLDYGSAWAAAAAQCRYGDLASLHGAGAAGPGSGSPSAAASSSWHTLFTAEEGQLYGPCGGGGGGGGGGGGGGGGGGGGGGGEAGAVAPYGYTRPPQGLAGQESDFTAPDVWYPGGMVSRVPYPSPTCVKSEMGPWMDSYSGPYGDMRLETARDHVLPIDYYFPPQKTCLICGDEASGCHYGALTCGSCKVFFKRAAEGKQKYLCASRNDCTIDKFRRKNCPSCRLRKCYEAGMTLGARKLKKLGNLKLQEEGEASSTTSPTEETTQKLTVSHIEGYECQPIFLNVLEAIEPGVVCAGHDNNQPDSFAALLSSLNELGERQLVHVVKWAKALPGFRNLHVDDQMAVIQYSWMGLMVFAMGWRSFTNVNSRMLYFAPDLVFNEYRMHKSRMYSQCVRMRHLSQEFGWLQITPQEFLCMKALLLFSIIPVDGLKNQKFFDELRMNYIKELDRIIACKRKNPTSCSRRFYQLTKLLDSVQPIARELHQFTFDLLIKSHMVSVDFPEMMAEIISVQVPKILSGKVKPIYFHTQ
Estrogen receptor (Homo sapiens), sequence (P03372 whole entry, looked up): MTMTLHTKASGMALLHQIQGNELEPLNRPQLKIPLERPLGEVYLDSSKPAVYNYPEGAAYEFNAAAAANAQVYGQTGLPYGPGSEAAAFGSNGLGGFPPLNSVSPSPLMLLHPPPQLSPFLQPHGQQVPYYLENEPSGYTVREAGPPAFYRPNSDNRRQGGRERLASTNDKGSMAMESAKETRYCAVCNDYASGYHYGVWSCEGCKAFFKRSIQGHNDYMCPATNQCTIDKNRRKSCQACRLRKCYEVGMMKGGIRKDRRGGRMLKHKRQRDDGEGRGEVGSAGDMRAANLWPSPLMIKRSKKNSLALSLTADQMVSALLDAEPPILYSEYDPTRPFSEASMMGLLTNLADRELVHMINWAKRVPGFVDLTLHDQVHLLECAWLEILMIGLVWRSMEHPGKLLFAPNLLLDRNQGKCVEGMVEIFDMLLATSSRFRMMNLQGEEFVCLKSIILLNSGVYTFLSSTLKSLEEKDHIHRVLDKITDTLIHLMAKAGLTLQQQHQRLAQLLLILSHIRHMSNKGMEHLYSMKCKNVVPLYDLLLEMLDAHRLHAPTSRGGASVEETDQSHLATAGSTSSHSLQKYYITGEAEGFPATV

Regarding `CCCC(C)c1ccccc1O` (stereo unspecified), the Potency result in [1], in [5], in assay [6], in assay [7], in assay [8] and in assay [9] was “inactive” in each case. For the same compound, the Potency result in assay [10] and in assay [11] was “inactive” in each case. The Potency in assay [2] was 48.6 µM (active); in assay [3], 24.3 µM (active); in assay [4], 61.1 µM (active).
As to `CCOc1nc2cccc(C(=O)OC(C)OC(=O)OC3CCCCC3)c2n1Cc1ccc(-c2ccccc2-c2nn[nH]n2)cc1` (stereo unspecified), the Potency in assay [1] was 38.9 µM (active); in [2], 34.3 µM (active); in [3] it was 19.3 µM (active); in assay [4], 17.2 µM (active); in assay [12], 30900 nM (active); in [13] it was 48.5 µM (active). The Potency entry in assay [10] and in [11] was “inactive” each time.
With `O=C(Oc1ccccc1)c1ccccc1C(=O)Oc1ccccc1`, the Potency entry in assay [1], in assay [15], in assay [6], in assay [8], in assay [9] and in [11] was “inactive” each time. The Potency was 19.3 µM (active) in assay [2]; 34.4 µM (active) in assay [3]; 17.2 µM (active) in assay [4]; 49 µM (active) in [14]; 54.5 µM (active) in assay [16]. Moreover, the activation in assay [17] is -7.29%.
As for `CCCCCCCC[N+](CCCCCCCC)(CCCCCCCC)CCCCCCCC`, the Potency in [1] was 7.75 µM (active); in assay [2] it was 2.43 µM (active); in [3], 1.37 µM (active); in assay [4], 1.37 µM (active); in assay [12] it was 308 nM (active); in assay [18] it was 3.43 µM (active). The Potency in assay [7] was 38.8 µM [cytotoxic] (active); in assay [8] it was 15.5 µM (active); in assay [10], 1.72 µM (active); in assay [11] it was 24.3 µM (active); in [13], 2.16 µM (active).
As to `CCCCCCCC[P+](CCCCCCCC)(CCCCCCCC)CCCCCCCC`, the Potency in [1] is 6.13 µM (active); in assay [2] it was 5.42 µM (active); in assay [3] it was 5.42 µM (active); in [4] it was 5.42 µM (active); in [12] it was 971 nM (active); in [18], 4.3 µM (active). Further, the Potency in assay [19] is 3.05 µM (active); in assay [7], 21.7 µM [cytotoxic] (active); in assay [8], 15.4 µM (active); in assay [10] it was 1.71 µM (active); in [11], 8.58 µM (active); in [13], 1.53 µM (active).
Consider `COc1cc(-c2ccc(N=C=O)c(OC)c2)ccc1N=C=O`, for which the Potency result in assay [1], in assay [2], in assay [3], in assay [4], in [12] and in assay [18] was “inactive” each time. The Potency result in [19], in assay [6], in assay [8], in assay [11] and in assay [13] was “inactive” throughout.
For the compound `C[n+]1cc2c3c(ccc2c2ccc4cc5c(cc4c21)OCO5)OCO3`, the Potency was 6.74 µM (active) in assay [1]; 1.5 µM (active) in assay [2]; 2.11 µM (active) in assay [3]; 1.5 µM (active) in [4]; 18.8 µM (active) in assay [16]; 2.98 µM (active) in assay [18]. The Potency was 2.66 µM (active) in assay [19], 10.7 µM (active) in assay [8], 15.1 µM [inconclusive] (active) in assay [9] and 11.9 µM (active) in [13]. The Potency entry in assay [15] is “inactive”.
